Assay outcomes as filed in PubChem BioAssay.
KB-V1 cytotox: kills drug-selected multidrug resistant KB-V1 cells; Potency, µM (titrated, usually from 46.1 µM), hits mostly cytotoxic; hit rate 3.4% among 400,000; KB-V1 MDR cells viability, CellTiter-Glo, 72 h; AID 1347076; further: nearly all actives have a fitted effect of over 60% in size
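Readout: CellTiter-Glo luminescence, 10 min after addition. Cells: KB-V1 MDR subline, 72 h at 37 degrees C with compound. Analysis: corrected, normalized data fitted to concentration-effect curves.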
Giardia kill: kills Giardia lamblia; Giardia lamblia trophozoite viability; activity change, % at 7.66 µM, hits read low; hit rate 0.15% among 340,000; in the data active means activity change below about -80%; inconclusive means between about -30% and that limit;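 further: parasites exposed to compound for two days anaerobically before the ATP read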
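ATP-content bioluminescence gauges trophozoite survival. Cells (100/well) receive compound and incubate anaerobically for 48 hrs at 37 deg C; detection reagent follows for 15-30 min at room temperature.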
MCF10A rerep: DNA re-replication induction in MCF 10a cells | MCF 10A DNA re-replication, Hoechst nuclear intensity, 48 h | Potency, µM (highest dose often 46.1 µM), hits mostly activators | hit rate 2.9% among 350,000 | AID 624296; further: nearly all actives have a fitted effect of over 50% in size
ASM inhibitor: inhibitors of human secretory acid sphingomyelinase; Potency, µM (titrated, usually from 57.5 µM), most hits filed as inhibitors; hit rate 0.006% among 340,000; placental ASM, HMU-PC fluorogenic substrate, 60 min
Target sequence (P17405 47-631 limits assumed): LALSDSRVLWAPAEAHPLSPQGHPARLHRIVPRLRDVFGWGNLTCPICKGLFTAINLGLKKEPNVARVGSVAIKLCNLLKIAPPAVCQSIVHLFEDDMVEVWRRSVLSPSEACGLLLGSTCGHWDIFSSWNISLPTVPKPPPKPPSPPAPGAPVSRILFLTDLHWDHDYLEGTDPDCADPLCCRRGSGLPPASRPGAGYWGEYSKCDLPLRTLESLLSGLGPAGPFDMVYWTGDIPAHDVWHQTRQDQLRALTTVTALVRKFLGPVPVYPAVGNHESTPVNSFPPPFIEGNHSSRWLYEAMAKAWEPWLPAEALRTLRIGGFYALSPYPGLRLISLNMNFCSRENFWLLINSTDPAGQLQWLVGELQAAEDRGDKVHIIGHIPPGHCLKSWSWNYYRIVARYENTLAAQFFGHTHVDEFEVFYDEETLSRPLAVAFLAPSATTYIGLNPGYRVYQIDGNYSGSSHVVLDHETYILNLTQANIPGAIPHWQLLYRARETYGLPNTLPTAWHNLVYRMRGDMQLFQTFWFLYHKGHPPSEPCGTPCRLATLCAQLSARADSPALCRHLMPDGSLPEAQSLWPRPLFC
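Human placenta-derived ASM preincubated with compound 10 min at room temperature, then reacted with 9 uM (final) fluorogenic HMU-PC substrate for 60 min at 37 C. Stop solution raises pH to 10; fluorescence read at Ex 386/Em 447 nm.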
KB-3-1 tox: KB-3-1 parental cell cytotoxicity; KB-3-1 viability, CellTiter-Glo ATP luminescence, 72 h; Potency, µM (doses to about 46.1 µM), most hits filed as cytotoxic; hit rate 1.4% among 400,000; AID 1347075; further: nearly all actives have a fitted effect of over 60% in size
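72 h, 37 °C compound treatment of KB-3-1 parental cells; CellTiter-Glo added, 10 min, luminescence read. Data corrected against DMSO-only plates and normalized before curve fitting.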
SW480 rerep: inducers of DNA re-replication in SW480 colon cancer cells; SW480 DNA re-replication, Hoechst DNA content imaging, 48 h; Potency, µM (titrated, usually from 46.1 µM), actives largely listed as activators; hit rate 1.8% among 340,000; AID 624297; further: nearly all actives have a fitted effect of over 55% in size
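Quantitative HTS format with DMSO vehicle controls; 48 hr drug incubation at 37 C, then 40 min Hoechst staining and scanning imager measurement at 405 nm excitation.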
Hits are given with their value; – = inactive; ? = inconclusive; · = no result shown; [ ] = dose if it differs, or a comment. A selection: hits, their analogues and other compounds. The true share with any hit is near 6.9%. Unless noted, the call rests on the fitted dose curve; in most records, active means well fitted curve in the direction sought with a large enough effect; inconclusive means small, poorly fitted or top-dose-only effect, or another doubt; inactive means no such curve, though single readings can be large; an effect the other way counts as inactive or inconclusive.

SMILES	KB-V1 cytotox	Giardia kill	MCF10A rerep	ASM inhibitor	KB-3-1 tox	SW480 rerep
N#Cc1c(N)n(-c2ccc(C(=O)O)cc2)c2nc3ccccc3nc12	–	–	18.4µM	–	–	?
O=C(/C=C/c1ccccc1)CCN1CCCCC1	25.9µM	–	6.51µM	–	?	2.91µM
O=C(Nc1cccc(C(F)(F)F)c1)c1cc2nc(-c3ccc4c(c3)OCO4)cc(C(F)(F)F)n2n1	–	·	·	·	–	·
O=C(Nc1cc(S(=O)(=O)N2CCOCC2)ccc1N1CCCC1)c1cc(F)c(F)cc1Cl	16µM	–	–	–	–	–
O=C(CN1C2=NCCCN2c2ccccc21)c1ccc(Cl)cc1Cl	13µM	–	–	–	?	–
Cc1ccc(N2C(=O)CSC23C(=O)N(CC(=O)NCc2ccccc2)c2ccccc23)cc1 (centres undefined)	–	·	·	·	–	·
Cc1ccc(NC(=O)c2cc(N3C(=O)C=CC3=O)ccc2N2CCOCC2)cc1Cl	–	–	16.4µM	–	–	?
C=CCn1c(-c2cccn(Cc3ccccc3)c2=O)n[nH]c1=S	–	–	–	–	–	–
Cc1[nH]nc2c1C(C1CC=CCC1)C(C#N)=C(N)O2 (centres undefined)	–	–	?	–	?	?
Cc1ccc(/C=C2/SC(=S)N(CCC(=O)N3CCN(C)CC3)C2=O)cc1	–	–	–	–	?	–
Fc1cccc(Cc2c(C3CCCCC3)nc3ccc(Br)cn23)c1	–	·	·	·	–	·
COc1ccccc1NC(=S)N/N=C/c1cccc(C)c1	?	–	?	–	14.6µM	?
COc1ccc(-c2nnc(SCc3cc(=O)c4cc(C)cc(C)c4[nH]3)n2C)cc1	?	·	·	·	8.2µM	·
COc1ccccc1NC(=O)N1CCCC(C(=O)Nc2cccc(C)c2C)C1 (centres undefined)	–	–	–[0.0737 µM]	–	–	–
Cc1ccc(-c2cn(-c3cccc(Cl)c3)c(S(=O)(=O)CC(=O)Nc3ccccc3F)n2)cc1	–	·	·	·	–	·
O=C(NC1CCCCCCC1)C1CCN(c2nc3ccccc3o2)CC1	2.3µM	–	–	–	18µM	–
CC(=O)c1ccc(N2CCN(c3ccc(NC(=O)c4cccs4)cc3C(=O)O)CC2)cc1	?	·	·	·	–	·
CN(C)CCNc1ncnc2ccc(-c3ccc4c(c3)OCO4)cc12	–	·	·	·	–	·
Cc1ccc(CNC(=O)c2cccc(NC(=O)N3CCSc4ncccc43)c2)cc1	–	·	·	·	–	·
COc1cc(OC)c(NC(=O)C(NS(=O)(=O)c2cccc3nsnc23)c2ccccc2)cc1Cl (centres undefined)	–	·	·	·	–	·
CSC1=NC(C(Cl)(Cl)Cl)N=C(c2ccccc2)N1 (centres undefined)	5.8µM	–	?	–	3.3µM	?
COc1ccc(C2=NN(c3ccc(C=O)cc3)C(c3ccccc3)C2)cc1 (centres undefined)	–	–	?	–	–	?
COc1ccccc1CNC(=O)[C@@H]1CCCN1C(=O)C1CCN(S(=O)(=O)c2ccc(C)cc2)CC1	16µM	–	–	–	–	–
O=C(O)c1ccc(N/N=C/c2ccc(-c3cccc(Cl)c3)o2)cc1	–	–	?	–	?	21µM
COc1ccc(CCNC(=O)c2cccc3c2C(=O)N(C2CCCCC2)C3)cc1OC	18µM	–	–	–	–	–
SMILES	KB-V1 cytotox	Giardia kill	MCF10A rerep	ASM inhibitor	KB-3-1 tox	SW480 rerep
O=C(Nc1ccc2c(c1)OCCO2)c1cc2sccc2n1Cc1ccccc1	?	–	–	–	–	–
O=C(C=Cc1ccc2c(c1)OCO2)c1ccccc1	–	–	18µM	–	–	?
COc1cc(-c2cc(C(=O)Nc3ccccc3N3CCOCC3)c3ccccc3n2)cc(OC)c1OC	9.2µM	–	?	–	–	–
O=C(CSc1nc(-c2ccccc2)[nH]c1-c1ccccc1)Nc1ccc2c(c1)OCCO2	–	·	·	·	–	·
Oc1ccc(Nc2nc(-c3ccc(O)cc3)cs2)cc1	–	–	13µM	–	?	?
O=C(COC(=O)c1cc(S(=O)(=O)N2CCCCC2)ccc1N1CCOCC1)c1ccccc1	21µM	–	–	–	–	–
C(=N\N1CCN(C2c3ccccc3-c3ccccc32)CC1)/c1ccncc1	–	–	?	–	–	–
COc1ccc(N2C(=O)CC2(/C=C/c2ccccc2OC)C(=O)NC2CCCC2)cc1 (centres undefined)	3.7µM	–	–	–	?	–
O=C1c2oc3ccc(F)cc3c(=O)c2C(c2ccccc2)N1CC1CCCO1 (centres undefined)	8.2µM	–	–	–	–	–
O=C(CCN1CCc2ccccc2C1)c1ccc2c(c1)OCCO2	?	–	?	–	?	16µM
Cc1ccc(S(=O)(=O)N2c3ccccc3-c3c(ssc3=S)C2(C)C)cc1	20.6µM	–	?	–	?	?
CCOc1cc(CNC(=O)c2cc(-c3ccc(Cl)s3)nc3ccccc23)ccc1OC	–	·	·	·	–	·
Fc1cccc(Nc2nc(N3CCOCC3)nc(N3CCOCC3)n2)c1	–	–	23.1µM	–	?	?
CCN1CCN(C(=O)C2CCN(Cc3nc(-c4cccc(Cl)c4)oc3C)CC2)CC1	–	–	–	–	–	–
Cc1ccc(OCCN2CCCC2)cc1	–	–	?	–	–	15µM
COc1c(C)cc(NS(=O)(=O)c2ccc3c(c2)OCCO3)cc1C	–	·	·	·	?	·
CC(O)CNCc1ccc(-c2ccccc2)cc1 (centres undefined)	–	–	?	–	–	?
O=C(CSc1nc2ccccc2nc1Cc1ccccc1F)Nc1cccc(C(F)(F)F)c1	–	·	·	·	–	·
CCCc1sc(N/N=C/c2ccccn2)nc1-c1ccc(F)cc1	10.3µM	–	–	–	?	–
Cc1ccnc(NC(=S)N2CCN(c3ccc(O)cc3)CC2)c1	–	·	·	·	–	·
CC(C(=O)Nc1ccc2c(c1)OCCO2)N1Cc2ccccc2C1=O (centres undefined)	–	–	–	–	?	–
CSc1ccc(/C=C(\C#N)C(=O)NC2CCCCC2C)cc1 (centres undefined)	16µM	?	18µM	–	?	?
COC(=O)c1c(NC(=O)/C=C/C(=O)O)sc(C)c1-c1ccc(C)cc1	?	–	?	–	?	?
CCOC(=O)CSC1=NC(=O)/C(=C/c2ccc(OC)cc2)S1	?	–	5.8µM	–	12µM	?
O=C(C[n+]1cccc2cccc(O)c21)c1ccc(Br)cc1	–	·	·	·	–	·
SMILES	KB-V1 cytotox	Giardia kill	MCF10A rerep	ASM inhibitor	KB-3-1 tox	SW480 rerep
CCN1C(=O)/C(=C/c2nc3ccccc3c(=O)n2-c2ccccc2)c2ccccc21	–	–	?	–	23.1µM	?
CC1CC(C)CN(C(C)C(=O)Nc2cc(S(=O)(=O)N3CCCCC3)ccc2Cl)C1 (centres undefined)	–	–	–	–	–	–
O=C(Nc1nc2ccc(S(=O)(=O)N3CCCCC3)cc2s1)C1CCCO1 (centres undefined)	–	–	–	–	?	?
COC(=O)c1cc(Nc2cc(C)c3ccc(O)cc3n2)cc(C(=O)OC)c1	–	–	15µM	–	–	?
CCOC(=O)N1CCC2(CC1)OC(=O)C(C)=C2C(=O)NCc1ccc(C)cc1	–	·	·	·	–	·
CC(C)NC(=O)CN(Cc1ccc(F)cc1)C(=O)CCC(=O)Nc1nccs1	–	–	–	–	?	–
